High-throughput results as filed in PubChem.
DT40 TDP1 CPT: DT40-hTDP1 cell growth loss with CPT; chicken DT40 Tdp1-/-;hTDP1 cells + 20 nM CPT, ATP luminescence, 48 h; Potency, µM (highest dose often 46.2 µM), for the others: at the highest dose activity change, negative = growth inhibition, hits mostly inhibitors; 420,000 compounds, 12% hits; AID 686979; also: potency is read from the fitted curve at half-maximal effect; % is scaled to controls: 0 for no effect and ±100 for the full control effect; nearly all actives have a fitted effect of over 55% in size
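Chicken DT40 Tdp1-/- cells stably complemented with human TDP1 were seeded at 400 cells/well in medium containing 20 nM camptothecin, exposed to pin-transferred compounds, and grown at 37 °C for at least 48 hr. Viability was read as ATP luminescence.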
DT40 TDP1 no CPT: qHTS for Inhibitors of human tyrosyl-DNA phosphodiesterase 1 (TDP1): qHTS in cells in absence of CPT | AID 686978, 2013 | 420,000 compounds, 15% hits | Potency, µM (top dose mostly 46.2 µM), for the others: at the highest dose activity change, negative = growth inhibition, hits mostly inhibitors | DT40 Tdp1-/- hTDP1 cells, no CPT, ATP luminescence, 48 h; also: potency is read from the fitted curve at half-maximal effect; % is scaled to controls: 0 for no effect and ±100 for the full control effect; nearly all actives have a fitted effect of over 55% in size
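Luminescent ATP content (CellTiter-Glo) served as the growth readout. Knockout chicken DT40 cells expressing human TDP1 were exposed to compounds without camptothecin for a minimum 48 hr at 37 °C.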
TGFb inhibitor: inhibitors of TGF-b signaling. HepG2 CAGA-GFP TGF-b/SMAD3 reporter, GFP fluorescence, 18 h; TGF-beta stimulated, 500 pg/mL final. Potency, µM (series often up to 46.1 µM), without a hit: top-dose activity, negative = inhibition, actives largely listed as inhibitors. 410,000 compounds, 1.2% hits. AID 588855; also: potency is read from the fitted curve at half-maximal effect; % is scaled to controls: 0 for no effect and ±100 for the full control effect; nearly all actives have a fitted effect of over 65% in size
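Inhibition of TGF-beta-driven CAGA-GFP reporter expression in HEPG2 cells is measured by cellular GFP fluorescence after 18 h stimulation with 500 pg/mL recombinant TGF-beta in 1% FBS medium at 37 degrees C.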
TDP1 inh: blocks human tyrosyl-DNA phosphodiesterase 1; Q9NUW8; recombinant TDP1, AlphaScreen DNA substrate cleavage; Potency, µM (highest dose often 130 µM), without a hit: at the highest dose activity change, negative = inhibition, hits mostly inhibitors; 350,000 compounds, 0.28% hits; AID 485290; also: potency is read from the fitted curve at half-maximal effect; % is scaled to controls: 0 for no effect and ±100 for the full control effect; nearly all actives have a fitted effect of over 40% in size
Target sequence (Q9NUW8 whole entry, looked up): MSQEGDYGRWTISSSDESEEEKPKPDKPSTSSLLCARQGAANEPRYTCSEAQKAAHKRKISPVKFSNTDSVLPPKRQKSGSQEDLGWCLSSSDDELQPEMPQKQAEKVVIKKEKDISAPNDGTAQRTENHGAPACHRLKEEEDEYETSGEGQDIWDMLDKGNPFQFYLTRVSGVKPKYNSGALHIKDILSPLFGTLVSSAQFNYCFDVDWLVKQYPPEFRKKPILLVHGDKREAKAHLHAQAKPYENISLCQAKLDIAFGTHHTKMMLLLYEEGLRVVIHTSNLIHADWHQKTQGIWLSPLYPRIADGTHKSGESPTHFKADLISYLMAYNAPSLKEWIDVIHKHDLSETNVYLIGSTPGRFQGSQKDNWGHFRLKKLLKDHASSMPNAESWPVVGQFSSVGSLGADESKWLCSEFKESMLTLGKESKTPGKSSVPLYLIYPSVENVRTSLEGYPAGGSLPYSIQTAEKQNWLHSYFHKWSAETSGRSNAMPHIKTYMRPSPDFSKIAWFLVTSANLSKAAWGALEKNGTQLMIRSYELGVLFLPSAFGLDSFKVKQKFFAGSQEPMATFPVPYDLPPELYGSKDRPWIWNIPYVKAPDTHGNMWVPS
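Signal: AlphaScreen proximity between streptavidin donor and anti-FITC acceptor beads on intact substrate. Reaction: Tdp1 1 nM, substrate 15 nM final, 5 min RT after 15 min compound preincubation.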
IL1B secr inh: inflammasome signaling inhibition, IL-1 beta readout. THP-1 LPS/ATP IL-1B secretion, AlphaLISA, 16 h; stronger effect = lower value. activity change, % at 57.5 µM. 360,000 compounds, 4.7% hits; in the data active = activity change below about -50%; inconclusive = mostly about -30% to -49%; also: % is scaled to controls: 0 for no effect and ±100 for the full control effect
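Secreted IL-1B measured by AlphaLISA bead assay after 16 h compound exposure of THP-1 cells; compounds (final up to 57.5 uM) added 1 h before LPS (250 ng/mL) and ATP (1.25 mM) stimulation; lower signal means less secretion.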
HepG2 viability: HepG2 cytotoxicity, counter-screen for TGF-b inhibitors. HepG2 CAGA-GFP viability, ATP luminescence, 18 h. Potency, µM (titrated, usually from 46.1 µM), inactives show at the highest dose activity change, negative = cytotoxicity, hits mostly cytotoxic. 410,000 compounds, 0.76% hits; also: potency is read from the fitted curve at half-maximal effect
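CellTiter-Glo luminescence gave cytotoxicity after 18 hours at 37 degrees C. The cells were HepG2 CAGA-GFP in 1% FBS DMEM, stimulated with 500 pg/mL TGF-beta after compound addition. %Activity was normalised to no-cell wells (complete cell-killing) and DMSO (no toxicity), and curves were fitted and classified.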
Starred values were filed as active, the others as inactive; ? = inconclusive; · = no result shown; [ ] = dose if it differs, or a comment. In the library only some 19% were active in any assay of this set; here they are far more common. Unless noted, calls follow the shape of the dose curve; as a rule, active = well fitted curve in the direction sought with a large enough effect; inconclusive = small, poorly fitted or top-dose-only effect, or another doubt; inactive = no such curve, though single readings can be large; an effect the other way counts as inactive or inconclusive.

SMILES	DT40 TDP1 CPT	DT40 TDP1 no CPT	TGFb inhibitor	TDP1 inh	IL1B secr inh	HepG2 viability
COc1ccc(-c2ccnc(-n3ncc(C(=O)NC(C)(C)CO)c3C3CC3)n2)cc1F	14%[9.04 µM]	-5%	·	·	·	·
COc1cccc(CN2CCC2(C)C(=O)NCCc2ccccn2)c1OC (configuration not stated)	7%	-8%	-3%	·	7	4%
Cc1cc(/C=N/NC(=O)c2cc3ccccc3o2)c(C)n1C	15µM*	23µM*	-1%	5%	-23	-15%
Cc1ccccc1C(=O)Nc1cccc(-c2ccc3nncn3n2)c1	23µM*	21µM*	5%	3%	59	-23%
CCc1c(C)sc2c1CCN(Cc1cccc(F)c1)C2c1ccccc1 (configuration not stated)	?	12µM*	-25%	-4%	·	-25%
CCOC(=O)C1CCCN(Cc2ccc(O)c(OC)c2)C1 (configuration not stated)	-10%	-2%	-14%	-12%	5	-13%
CCOC(=O)C1CCN(C(=O)c2ccc(NS(=O)(=O)c3ccc4[nH]c(=O)[nH]c4c3)cc2)CC1	-1%	-6%	-5%	·	-4	2%
O=C(Nc1cccc(Cl)c1)O/N=C\c1ccncc1	-1%	-5%	-5%	0%	-16	-1%
C=C(C(C)=O)C(O)/C=C/c1ccco1 (configuration not stated)	·	·	·	11µM*	·	·
CCN(CC)S(=O)(=O)c1ccc(-c2nnc(SCC(=O)N3c4ccccc4CC3C)n2CC)cc1 (configuration not stated)	15µM*	21µM*	?	3%	3	4%
CN(CCO)C(=O)c1cn(C2CCCN(Cc3cc4ccccc4s3)C2)nn1 (configuration not stated)	-19%	-25%	·	·	·	·
COc1ccc2c(c1)c(CC(=O)Nc1cc(C)ccc1C)c(C)n2C(=O)c1ccc(Cl)cc1	?	16µM*	-3%	-3%	-6	0%
CCOc1ccc(NC(=O)CN(C)C(=O)c2c(C)nn(Cc3ccccc3Cl)c2C)cc1OCC	-20%	-1%	-13%	·	-26	-16%
COc1cc(NC(=O)c2ccccc2[N+](=O)[O-])ccc1NC(=O)c1cc2ccccc2o1	16µM*	8.2µM*	?	·	?	-40%
COc1cccc(CNC(=O)c2cnc(N3CCCCC3)c3ccccc23)c1	15µM*	?	-18%	3%	·	-9%
COC(=O)c1c(C)[nH]c(C(=O)C(C)OC(=O)c2c(C)noc2C)c1C (configuration not stated)	?	?	26%	0%	11	-7%
Cc1cc(NC(=O)C2(C)CCN2C(C)C)c2ccccc2n1 (configuration not stated)	?	21µM*	-4%	·	90	-9%
CSc1nnc(C)c(/C=C/NOCc2ccc(Cl)cc2)n1	-11%	-24%	-1%	11%	-17	-14%
O=C(NNS(=O)(=O)c1ccccc1[N+](=O)[O-])c1ccc(F)cc1	?	16µM*	-13%	-3%	-11	-11%
Cc1ccc(C(=O)Nc2cccc(C(=O)NC3CCCC3)c2)cc1	?	16µM*	4%	1%	-10	7%
